In ChEMBL document CHEMBL3988442, “University of Dundee, Small-Polar-MMV Screening Library” (2021):
For some assays here: Measured potencies and affinities stand elsewhere.

Assays:
[1] = target: Protein translocase subunit SecA (Escherichia coli (strain K12)) (UniProt P10408); assay: Assay to Identify E. coli SecA ATPase Inhibitors; type: functional; set-up: scale not given: direction of the effect not stated beside the values; details: 30 µM
[2] = target: T1, Ubiquitin-activating enzyme e1, putative (Leishmania donovani (strain BPK282A1)) (UniProt E9BSI1); assay: Leishmania donovani Ubiquitin Activating Enzyme (LdE1); type: functional; set-up: scale not given: direction of the effect not stated beside the values; details: 30 µM
T1 sequence (whole entry): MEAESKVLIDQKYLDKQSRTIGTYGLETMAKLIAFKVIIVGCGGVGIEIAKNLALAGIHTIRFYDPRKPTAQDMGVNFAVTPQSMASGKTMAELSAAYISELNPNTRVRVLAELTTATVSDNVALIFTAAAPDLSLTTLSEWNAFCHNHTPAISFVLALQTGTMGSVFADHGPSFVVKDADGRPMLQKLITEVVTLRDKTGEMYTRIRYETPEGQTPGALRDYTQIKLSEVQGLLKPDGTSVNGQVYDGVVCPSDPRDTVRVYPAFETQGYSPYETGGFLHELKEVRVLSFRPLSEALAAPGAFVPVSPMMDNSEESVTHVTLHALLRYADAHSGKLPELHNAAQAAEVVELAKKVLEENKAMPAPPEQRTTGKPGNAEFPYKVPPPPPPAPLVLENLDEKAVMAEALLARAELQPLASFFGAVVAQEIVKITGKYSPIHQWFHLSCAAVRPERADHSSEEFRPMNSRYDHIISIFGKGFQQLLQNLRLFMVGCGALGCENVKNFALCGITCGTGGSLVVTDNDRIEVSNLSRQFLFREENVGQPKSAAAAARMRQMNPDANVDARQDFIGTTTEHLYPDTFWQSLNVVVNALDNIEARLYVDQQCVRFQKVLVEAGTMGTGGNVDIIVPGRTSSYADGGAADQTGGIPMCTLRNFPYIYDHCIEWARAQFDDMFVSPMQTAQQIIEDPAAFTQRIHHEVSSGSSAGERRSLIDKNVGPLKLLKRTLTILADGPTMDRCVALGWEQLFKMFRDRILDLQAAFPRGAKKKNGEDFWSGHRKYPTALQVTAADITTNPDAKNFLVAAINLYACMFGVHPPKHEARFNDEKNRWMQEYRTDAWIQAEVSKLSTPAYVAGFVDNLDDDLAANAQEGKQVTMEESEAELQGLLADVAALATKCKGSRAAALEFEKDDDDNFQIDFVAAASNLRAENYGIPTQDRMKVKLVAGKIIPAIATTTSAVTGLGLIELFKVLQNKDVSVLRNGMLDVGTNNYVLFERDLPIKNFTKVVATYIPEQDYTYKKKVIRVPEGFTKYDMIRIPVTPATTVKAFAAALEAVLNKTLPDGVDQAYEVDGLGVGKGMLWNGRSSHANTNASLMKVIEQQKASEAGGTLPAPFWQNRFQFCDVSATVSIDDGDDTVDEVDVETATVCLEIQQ

[3] = target: T2, Aspartate--tRNA(Asp/Asn) ligase (Mycobacterium tuberculosis (strain ATCC 25618 / H37Rv)) (UniProt P9WFW3); assay: Assay for Asp RNA synthetase-1 from Mycobacterium tuberculosis; type: functional; set-up: scale not given: direction of the effect not stated beside the values; details: 30 µM; also: in the data most compounds retested in dose-response had high values
T2 sequence (whole entry): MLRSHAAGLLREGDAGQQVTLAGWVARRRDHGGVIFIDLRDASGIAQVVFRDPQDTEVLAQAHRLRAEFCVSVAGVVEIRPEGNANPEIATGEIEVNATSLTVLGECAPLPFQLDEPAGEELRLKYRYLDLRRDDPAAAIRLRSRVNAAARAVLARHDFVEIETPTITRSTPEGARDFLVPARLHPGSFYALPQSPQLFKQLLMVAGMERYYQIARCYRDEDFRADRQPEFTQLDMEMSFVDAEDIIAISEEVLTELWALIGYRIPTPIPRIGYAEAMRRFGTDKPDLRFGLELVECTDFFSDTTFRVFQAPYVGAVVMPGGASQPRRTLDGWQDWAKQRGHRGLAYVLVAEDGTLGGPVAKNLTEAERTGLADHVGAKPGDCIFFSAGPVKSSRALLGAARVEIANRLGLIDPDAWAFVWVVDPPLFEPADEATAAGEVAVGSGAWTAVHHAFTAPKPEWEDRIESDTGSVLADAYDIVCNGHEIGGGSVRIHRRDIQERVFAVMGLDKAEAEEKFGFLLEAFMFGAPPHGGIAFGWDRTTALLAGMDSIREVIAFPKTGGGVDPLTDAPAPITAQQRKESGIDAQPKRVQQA

[4] = target: AMP-activated protein kinase, AMPK (Homo sapiens) (UniProt P54646+O43741+P54619+Q9UGJ0+Q9Y478+Q13131+Q9UGI9); assay: AMP-dependent Kinase enzyme assay. An in vitro enzyme assay that detects ADP turnover that is directly proportional to AMPK activity. This uses naive AMPK that is activated during the assay with MK-8722; type: functional; set-up: scale not given: direction of the effect not stated beside the values; details: 30 µM
[5] = target: Sialic acid-binding Ig-like lectin 9 (Homo sapiens) (UniProt Q9Y336); assay: Hs-Siglec9 ALPHAscreen SOP 20170721; set-up: scale not given: direction of the effect not stated beside the values; details: 10 µM
Sialic acid-binding Ig-like lectin 9 (Homo sapiens), sequence (Q9Y336 whole entry): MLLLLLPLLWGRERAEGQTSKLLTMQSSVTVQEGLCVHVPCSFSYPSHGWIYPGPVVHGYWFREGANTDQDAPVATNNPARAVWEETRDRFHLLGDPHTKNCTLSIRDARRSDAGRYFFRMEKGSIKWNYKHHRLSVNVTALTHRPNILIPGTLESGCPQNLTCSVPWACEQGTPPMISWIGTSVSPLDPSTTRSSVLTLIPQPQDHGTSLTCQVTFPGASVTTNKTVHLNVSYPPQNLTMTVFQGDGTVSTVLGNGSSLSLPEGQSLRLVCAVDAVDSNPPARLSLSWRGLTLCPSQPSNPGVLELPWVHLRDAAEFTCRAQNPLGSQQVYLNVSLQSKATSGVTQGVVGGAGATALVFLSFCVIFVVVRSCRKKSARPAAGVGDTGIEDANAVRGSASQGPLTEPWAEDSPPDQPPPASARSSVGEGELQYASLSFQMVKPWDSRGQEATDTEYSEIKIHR

Trypanosoma cruzi = assay: Trypanosoma cruzi phosphomannomutase and mannose-1-phosphate guanylyltransferase assay; type: functional; set-up: scale not given: direction of the effect not stated beside the values; details: 10 µM
[6] = target: T3, Arginase-2, mitochondrial (Homo sapiens) (UniProt P78540); assay: in vitro enzyme assay to detect the production of urea directly proportional to the activity of Arginase II; type: functional; set-up: scale not given: in the data most compounds retested in dose-response had high values
T3 sequence (whole entry): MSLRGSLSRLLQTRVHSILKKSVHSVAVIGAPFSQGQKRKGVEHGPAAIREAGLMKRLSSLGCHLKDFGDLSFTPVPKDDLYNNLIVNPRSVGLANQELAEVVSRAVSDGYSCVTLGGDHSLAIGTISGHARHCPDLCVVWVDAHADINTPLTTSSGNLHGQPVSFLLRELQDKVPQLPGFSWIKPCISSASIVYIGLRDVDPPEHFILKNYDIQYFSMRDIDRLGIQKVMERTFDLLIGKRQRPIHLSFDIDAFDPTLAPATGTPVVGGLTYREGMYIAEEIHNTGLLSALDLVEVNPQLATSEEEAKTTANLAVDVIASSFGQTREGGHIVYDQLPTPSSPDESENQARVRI

[7] = target: T4, Proteasome subunit beta (Trypanosoma cruzi) (UniProt O96673); assay: Trypanosoma cruzi proteasome chymotrypsin-like activity (TcProtChymo) assay.; type: functional; set-up: scale not given: in the data most compounds retested in dose-response had high values; details: 9.37 µM
T4 sequence (whole entry): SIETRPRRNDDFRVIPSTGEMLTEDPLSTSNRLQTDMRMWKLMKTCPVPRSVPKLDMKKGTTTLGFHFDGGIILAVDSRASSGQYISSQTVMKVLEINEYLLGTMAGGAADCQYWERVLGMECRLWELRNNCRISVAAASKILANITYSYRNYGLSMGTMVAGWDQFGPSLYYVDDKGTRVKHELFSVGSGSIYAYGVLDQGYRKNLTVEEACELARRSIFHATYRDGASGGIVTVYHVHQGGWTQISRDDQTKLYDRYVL

Homo sapiens = organism: Homo sapiens; assay: To identify inhibition of the IFN signalling (Jak-Stat) pathway via expression of an eGFP reporter gene under the control of an IFN-stimulated response element (ISRE) containing MxA promoter.; type: functional; set-up: scale not given: direction of the effect not stated beside the values; details: 30 µM
[8] = target: Shiga toxin 2 (Escherichia coli O157:H7) (UniProt P09385+P09386); assay: E. coli 0.157:H7 Shiga Toxin SOP - stx2 screening assay; type: functional; set-up: scale not given: direction of the effect not stated beside the values; details: 30 µM
[9] = target: T5, Tyrosyl-tRNA synthetase, putative (Trypanosoma cruzi (strain CL Brener)) (UniProt Q4DSP6); assay: Trypanosoma cruzi tyrosyl tRNA synthetase (TcYRS) _High Tyrosine SOP; type: functional; set-up: scale not given: in the data most compounds retested in dose-response had high values; details: 30 µM
T5 sequence (whole entry): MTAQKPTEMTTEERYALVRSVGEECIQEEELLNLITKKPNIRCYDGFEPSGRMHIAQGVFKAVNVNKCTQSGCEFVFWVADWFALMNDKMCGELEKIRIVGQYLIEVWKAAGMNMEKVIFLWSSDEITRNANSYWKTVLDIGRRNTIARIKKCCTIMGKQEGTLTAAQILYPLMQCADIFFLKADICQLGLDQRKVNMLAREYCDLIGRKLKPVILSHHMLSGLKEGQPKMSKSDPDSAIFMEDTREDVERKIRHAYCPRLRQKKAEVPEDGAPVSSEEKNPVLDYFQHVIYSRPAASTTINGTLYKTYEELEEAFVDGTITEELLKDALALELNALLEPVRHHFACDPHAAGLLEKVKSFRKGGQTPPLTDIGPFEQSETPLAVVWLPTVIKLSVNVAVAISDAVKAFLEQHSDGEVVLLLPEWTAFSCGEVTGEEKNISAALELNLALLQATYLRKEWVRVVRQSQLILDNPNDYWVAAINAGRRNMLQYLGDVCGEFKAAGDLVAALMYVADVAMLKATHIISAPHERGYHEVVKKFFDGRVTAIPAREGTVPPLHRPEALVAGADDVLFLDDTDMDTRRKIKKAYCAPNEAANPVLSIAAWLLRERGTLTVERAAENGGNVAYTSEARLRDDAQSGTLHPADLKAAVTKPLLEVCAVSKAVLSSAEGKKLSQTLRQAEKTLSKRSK

[10] = target: T5, Tyrosyl-tRNA synthetase, putative (Trypanosoma cruzi (strain CL Brener)); assay: Trypanosoma cruzi tyrosyl tRNA synthetase (TcYRS) SOP; type: functional; set-up: scale not given: direction of the effect not stated beside the values; details: 30 µM
[11] = target: Chromo domain-containing protein 1 (Saccharomyces cerevisiae (strain ATCC 204508 / S288c) (Baker's yeast)) (UniProt P32657); assay: ScCHD-1 Enzyme Inhibition Assay; type: functional; set-up: scale not given: in the data most compounds retested in dose-response had high values; details: 30 µM
Chromo domain-containing protein 1 (Saccharomyces cerevisiae (strain ATCC 204508 / S288c) (Baker's yeast)), sequence (P32657 whole entry, the tested form may be a part): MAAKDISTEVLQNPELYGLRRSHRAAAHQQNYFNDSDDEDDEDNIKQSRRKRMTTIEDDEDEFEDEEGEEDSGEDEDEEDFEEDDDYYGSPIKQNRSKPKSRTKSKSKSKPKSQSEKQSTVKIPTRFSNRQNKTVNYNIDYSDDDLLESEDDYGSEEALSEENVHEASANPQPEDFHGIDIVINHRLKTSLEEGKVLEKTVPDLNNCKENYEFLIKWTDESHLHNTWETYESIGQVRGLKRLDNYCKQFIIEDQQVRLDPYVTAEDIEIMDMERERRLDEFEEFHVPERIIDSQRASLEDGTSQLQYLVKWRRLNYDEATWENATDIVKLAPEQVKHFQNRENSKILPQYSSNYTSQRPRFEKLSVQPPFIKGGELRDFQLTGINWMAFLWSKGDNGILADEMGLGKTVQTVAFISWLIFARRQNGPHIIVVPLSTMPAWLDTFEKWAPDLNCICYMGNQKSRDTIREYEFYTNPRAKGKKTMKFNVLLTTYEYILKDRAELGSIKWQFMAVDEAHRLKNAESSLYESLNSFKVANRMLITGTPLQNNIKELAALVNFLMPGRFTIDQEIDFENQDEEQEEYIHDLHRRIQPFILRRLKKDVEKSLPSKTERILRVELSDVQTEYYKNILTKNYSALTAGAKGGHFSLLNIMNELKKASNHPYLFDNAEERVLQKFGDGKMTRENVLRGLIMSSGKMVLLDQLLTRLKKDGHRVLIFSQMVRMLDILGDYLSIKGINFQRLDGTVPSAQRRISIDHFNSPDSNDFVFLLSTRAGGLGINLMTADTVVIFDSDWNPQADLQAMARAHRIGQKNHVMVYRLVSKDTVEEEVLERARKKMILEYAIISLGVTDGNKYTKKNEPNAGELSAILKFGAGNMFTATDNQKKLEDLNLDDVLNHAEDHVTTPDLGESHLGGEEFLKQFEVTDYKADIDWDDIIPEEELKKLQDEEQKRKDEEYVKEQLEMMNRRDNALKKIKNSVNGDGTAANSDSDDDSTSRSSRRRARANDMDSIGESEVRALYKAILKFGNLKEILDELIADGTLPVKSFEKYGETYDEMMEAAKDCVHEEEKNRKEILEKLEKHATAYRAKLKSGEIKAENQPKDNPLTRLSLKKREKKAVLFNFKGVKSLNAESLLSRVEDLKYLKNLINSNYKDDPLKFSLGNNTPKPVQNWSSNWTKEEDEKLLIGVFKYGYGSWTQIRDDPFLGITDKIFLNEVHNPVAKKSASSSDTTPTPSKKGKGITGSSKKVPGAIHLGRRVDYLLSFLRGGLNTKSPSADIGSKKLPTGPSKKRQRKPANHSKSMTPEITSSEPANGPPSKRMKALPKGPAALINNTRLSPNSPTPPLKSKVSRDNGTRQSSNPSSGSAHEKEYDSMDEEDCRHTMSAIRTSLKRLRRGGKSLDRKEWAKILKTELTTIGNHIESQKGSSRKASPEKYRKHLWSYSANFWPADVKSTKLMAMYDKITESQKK

[12] = target: T6, Methionyl-tRNA synthetase, putative (Leishmania donovani (strain BPK282A1)) (UniProt E9BF75); assay: Leishmania donovani Methionine tRNA synthetase (LdMetRS):v7. Dose response assay; type: functional; set-up: conc 80 nM, time 150 minutes
T6 sequence (whole entry): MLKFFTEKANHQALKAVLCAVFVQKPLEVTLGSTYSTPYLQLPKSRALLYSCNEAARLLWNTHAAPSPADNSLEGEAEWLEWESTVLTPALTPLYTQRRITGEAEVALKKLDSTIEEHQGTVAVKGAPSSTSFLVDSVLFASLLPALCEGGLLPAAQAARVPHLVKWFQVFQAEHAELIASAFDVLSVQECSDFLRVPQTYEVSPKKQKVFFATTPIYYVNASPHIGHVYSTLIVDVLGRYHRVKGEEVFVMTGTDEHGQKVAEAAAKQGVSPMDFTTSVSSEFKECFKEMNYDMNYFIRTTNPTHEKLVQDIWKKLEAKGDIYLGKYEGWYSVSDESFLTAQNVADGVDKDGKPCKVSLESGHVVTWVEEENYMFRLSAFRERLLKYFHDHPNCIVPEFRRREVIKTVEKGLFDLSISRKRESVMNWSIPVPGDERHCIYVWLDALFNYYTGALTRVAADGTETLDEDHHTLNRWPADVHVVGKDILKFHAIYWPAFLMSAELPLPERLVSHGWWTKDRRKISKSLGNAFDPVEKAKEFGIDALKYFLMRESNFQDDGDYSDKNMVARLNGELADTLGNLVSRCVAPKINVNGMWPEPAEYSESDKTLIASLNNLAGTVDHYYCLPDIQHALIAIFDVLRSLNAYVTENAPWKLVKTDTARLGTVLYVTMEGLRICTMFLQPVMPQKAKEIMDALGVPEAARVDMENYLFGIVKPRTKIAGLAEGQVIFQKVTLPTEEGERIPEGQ

Protein translocase subunit SecA (Escherichia coli (strain K12)), sequence (P10408 whole entry): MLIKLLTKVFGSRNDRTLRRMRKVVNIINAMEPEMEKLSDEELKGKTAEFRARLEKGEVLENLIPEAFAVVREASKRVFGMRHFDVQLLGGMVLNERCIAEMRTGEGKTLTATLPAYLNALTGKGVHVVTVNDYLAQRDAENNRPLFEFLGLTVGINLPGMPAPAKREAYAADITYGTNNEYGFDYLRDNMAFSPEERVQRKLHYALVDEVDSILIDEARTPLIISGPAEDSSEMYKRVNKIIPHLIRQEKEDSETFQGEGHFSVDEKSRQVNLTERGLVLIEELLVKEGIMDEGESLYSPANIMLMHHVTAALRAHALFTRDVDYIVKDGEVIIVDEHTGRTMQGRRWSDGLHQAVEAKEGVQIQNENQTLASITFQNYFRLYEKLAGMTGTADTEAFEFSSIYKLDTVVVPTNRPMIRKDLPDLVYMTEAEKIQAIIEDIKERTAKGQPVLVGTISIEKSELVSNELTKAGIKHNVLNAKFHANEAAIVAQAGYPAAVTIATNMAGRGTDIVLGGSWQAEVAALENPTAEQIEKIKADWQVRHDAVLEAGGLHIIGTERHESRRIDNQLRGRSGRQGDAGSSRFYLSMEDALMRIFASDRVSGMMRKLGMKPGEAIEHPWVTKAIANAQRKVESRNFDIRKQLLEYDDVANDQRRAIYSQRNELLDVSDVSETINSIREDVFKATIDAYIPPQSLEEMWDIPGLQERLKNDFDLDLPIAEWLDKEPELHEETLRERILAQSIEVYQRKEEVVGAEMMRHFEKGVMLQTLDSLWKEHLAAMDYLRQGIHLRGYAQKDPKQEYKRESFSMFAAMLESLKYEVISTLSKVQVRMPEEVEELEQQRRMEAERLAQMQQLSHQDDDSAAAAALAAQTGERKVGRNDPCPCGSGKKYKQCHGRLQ

Compound	Percent Effect [1]	Percent Effect [2]	Percent Effect [3]	Percent Effect [4]	Percent Effect [5]	Percent Effect (Trypanosoma cruzi)	Percent Effect ([6]; 30 µM)	Percent Effect ([6]; 33.3 µM)	Percent Effect [7]	Percent Effect (Homo sapiens)	Percent Effect [8]	Percent Effect [9]	Percent Effect [10]	Percent Effect [11]	PXC50 ([12]; BOTTOM 3.20477061, HILLSLOPE 1.084567425, MAX_EFFECT 62.37623762, TOP 100.0)	PXC50 ([12]; BOTTOM 6.472550683, HILLSLOPE 0.834102773, MAX_EFFECT 67.39130435, TOP 100.0)	PXC50 ([12]; BOTTOM 6.940148658, HILLSLOPE 1.034617946, MAX_EFFECT 59.85663082, TOP 100.0)
c1ccc(CN2CC[C@]3(C[C@@H](Oc4ccccn4)CO3)C2)nc1	-4.14%	18.7%	-1.57%	-1.39%	-5.45%	-0.394%	-12.4%	0.233%	5.02%	17.7%	-36.4%	2.13%	14.1%	-0.948%			
Clc1cc(CN2CCCN3CCCC3C2)c2ncccc2c1 (stereo unspecified)															4.18	4.08	4.1
CCn1cc(CN2CCCN(C(=O)Cc3cccs3)CC2)cn1	-4.84%	22.8%	-2.8%	-10.6%	3.48%	6.52%		-0.76%	15.6%	-4.27%	-21.2%	10.3%	29.1%	-8.38%			
CCS(=O)(=O)N[C@@H]1CN(Cc2cc(C)on2)C[C@@H]2CCCO[C@@H]21	-5.04%	8.11%	4.25%	0.656%	19%	1.66%		4.71%	6.27%	-3.3%	1.95%	6.45%	18.5%	-4.16%			
CCN1CCC2(COCc3cnc(NCC4CC4)nc32)C1 (stereo unspecified)	1.53%	0%	0.296%	-4.7%	2.85%	5.95%		-2%	3.68%	18.1%	-28.9%	0%	8.64%	-0.871%			
